Source: PubChem BioAssay (NCI)
About 83,000 compounds went through this panel and 20% of them were active in at least one assay; those are over-represented in the sample as a whole.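 Percent growth is the endpoint: 0 to 100 indicates growth inhibition (40 means 60% inhibition), 0 means no net growth, and negative values indicate cell death.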 Unmarked numbers belong to inactive results. Calls of active or inactive are those of the source. How the source made its calls: active means growth percent below 10; inactive means the rest.

Legend:
Experiment in all cases: NCI-60 one-dose screen, 48 h (100 = growth as untreated, 0 = no growth, -100 = all killed)
Details in all cases: 10 µM unless noted
NCI-H23 lung = tested on: NCI-H23 lung
NCI-H226 lung = tested on: NCI-H226 lung
NCI-H322M lung = tested on: NCI-H322M lung
HOP-62 NSCLC = tested on: HOP-62 NSCLC
HOP-92 NSCLC = tested on: HOP-92 NSCLC
NCI-H522 lung = tested on: NCI-H522 lung
A549/ATCC NSCLC = tested on: A549/ATCC NSCLC
786-0 renal = tested on: 786-0 renal
COLO 205 colon = tested on: COLO 205 colon
DU-145 prostate = tested on: DU-145 prostate
K-562 leukemia = tested on: K-562 leukemia
MALME-3M melanoma = tested on: MALME-3M melanoma
MDA-MB-231 breast = tested on: MDA-MB-231 breast
RXF 393 renal = tested on: RXF 393 renal
SF-268 CNS = tested on: SF-268 CNS
SF-295 CNS = tested on: SF-295 CNS
SF-539 CNS = tested on: SF-539 CNS
UACC-257 melanoma = tested on: UACC-257 melanoma
M14 melanoma = tested on: M14 melanoma
NCI-H460 lung = tested on: NCI-H460 lung

| SMILES | growth (NCI-H23 lung) | growth (NCI-H226 lung) | growth (NCI-H322M lung) | growth (HOP-62 NSCLC) | growth (HOP-92 NSCLC) | growth (NCI-H522 lung) | growth (A549/ATCC NSCLC) | growth (786-0 renal) | growth (COLO 205 colon) | growth (DU-145 prostate) | growth (K-562 leukemia) | growth (MALME-3M melanoma) | growth (MDA-MB-231 breast) | growth (RXF 393 renal) | growth (SF-268 CNS) [%] | growth (SF-295 CNS) | growth (SF-539 CNS) | growth (UACC-257 melanoma) | growth (M14 melanoma) | growth (NCI-H460 lung) [%] |
| --- | --- | --- | --- | --- | --- | --- | --- | --- | --- | --- | --- | --- | --- | --- | --- | --- | --- | --- | --- | --- |
| O=C(/C=C/c1ccc(F)cc1)c1ccc(NC(=O)N2CCN(c3cc4c(cc3F)c(=O)c(C(=O)O)cn4C3CC3)CC2)cc1 | 92.8% | 96.1% | 100% | 98% | 88.5% | 87% | 102% | 92.4% | 115% | 103% | 91.2% | 91.3% | 89.7% | 98.3% | 89.9 | 98.7% | 94.1% | 97.2% | 97.8% |  |
| Cc1c2cc[nH]c(=O)c2c(C)c2c1[nH]c1cc(OCCN3CCN(C)CC3)ccc12 | -18.1% (active) | 2.73% (active) | 7.9% (active) | -16.9% (active) | 18.8% | -23.9% (active) | -21.4% (active) | 20.9% | -10.1% (active) | 2.69% (active) |  | -58.8% (active) | 4% (active) | -25% (active) | 11.8 | 3.16% (active) | -0.233% (active) | -1.41% (active) | -37.1% (active) |  |
| N/C(=N\C(N)=N\c1nc2ccccc2s1)c1cccc(Cl)c1 | 58.4% | 85.6% | 97.7% | -8.36% (active) | 108% | 87.5% | 9.74% (active) | 94.4% | 101% | 89.6% | 72.8% | 102% | 73.7% | 115% | 83.6 | 12% | 99.2% | 113% | 96.1% |  |
| C=C1C(=O)O[C@H]2[C@H]1CC/C(COC(=O)NCc1c[nH]c3ccc(F)cc13)=C\CC[C@@]1(C)O[C@@H]21 | 48.4% | 4.11% (active) | 80.9% | 62.4% | -18.1% (active) | -75.2% (active) | 54.6% | -51.5% (active) | -59.1% (active) | -62.9% (active) | 1.89% (active) | -68.8% (active) | -57.5% (active) | -88.5% (active) | 36 | 61.2% | -52.6% (active) | 14.3% | -50.8% (active) |  |
| COc1cccc2c1c1nc3cc(C)c(C)cc3nc1n2CCN(C)C | 18.4% | -6.81% (active) | 24.7% | 24.9% | 36.1% | -4.98% (active) | 10.6% | 36% | 9.54% (active) | 19.7% | 6.22% (active) | -12.1% (active) | 23.5% | 30% | 37.9 | 20.1% | 23.2% | 8.52% (active) | 22.2% |  |
| C/C(=N\NC(=O)CSc1nc2ccccc2c(=O)n1Cc1ccc(S(N)(=O)=O)cc1)c1ccc(F)cc1 | 105% | 102% | 102% | 98.8% | 124% | 18.1% | 102% | 104% | 115% | 111% | 103% | 106% | 101% | 109% | 98.8 | 102% | 104% | 107% | 107% |  |
| O=C(NO)c1ccc(-n2nc(-c3ccccc3)c3ccccc32)cc1 | 49.9% | 56.4% | 46.9% | 29.7% |  | 6.17% (active) | 41.7% |  | 49% | 38.4% | 37.8% | 57% | 40.3% | 36.5% | 54.7 | 80.9% | 49.3% | 78.5% | 57.2% | 26.6 |
| CCC(CC)NCC(C)(C)O | 97.7% | 109% | 94% | 119% | 105% | 105% | 102% | 107% | 120% | 106% | 102% | 113% | 102% | 117% | 109 | 103% | 111% | 106% | 97% |  |
